From PubChem BioAssay (NCI)
The panel holds about 79,000 compounds, 15% with a hit somewhere; the sample as a whole holds those more often. The source made the active and inactive calls. No stated cut-off is given here; in the data, active means growth inhibition above about 70%; inactive means the rest.

Legend:
[1] = NCI Yeast Anticancer Drug Screen. Data for the mlh1 strain (AID 171);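 further: 0% = growth of vehicle-treated control cultures of the same strain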; details: S. cerevisiae mlh1 strain growth inhibition, active compounds read high
Summary of the method: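 Growth of the mutant yeast strain after compound exposure, expressed as inhibition relative to vehicle-only controls.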

[2] = NCI Yeast Anticancer Drug Screen. Data for the sgs1 strain (AID 173);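 further: 0% = growth of vehicle-only control cultures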; details: S. cerevisiae sgs1 mutant, active compounds read high
Summary of the method: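 Growth of a yeast strain bearing a defined genetic alteration is measured after compound treatment. Inhibition is expressed relative to vehicle-only controls.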

[3] = NCI Yeast Anticancer Drug Screen. Data for the mlh1 rad18 strain (AID 175); details: S. cerevisiae mlh1 rad18 strain growth inhibition, active compounds read high
Summary of the method: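 Read-out is yeast growth inhibition, calculated against vehicle-only controls. The compound was applied to a strain engineered with DNA damage repair alterations.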

[4] = NCI Yeast Anticancer Drug Screen. Data for the rad18 strain (AID 177); details: S. cerevisiae rad18 mutant growth inhibition, active compounds read high
Summary of the method: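 Growth of the mutant yeast strain after compound exposure, normalised to vehicle-only cultures.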

[5] = NCI Yeast Anticancer Drug Screen. Data for the rad52 strain (AID 147);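 further: 0% = growth of vehicle-treated control cultures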; details: S. cerevisiae rad52 mutant growth inhibition, active compounds read high
Summary of the method: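 Compounds are applied to a genetically defined yeast strain lacking normal DNA damage repair, and inhibition of growth is expressed relative to cultures given vehicle only.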

[6] = NCI Yeast Anticancer Drug Screen. Data for the wt1 strain (AID 149);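 further: 0% = growth of vehicle-treated wt1 cultures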; details: S. cerevisiae wt1 strain (SPY 50644) growth inhibition, active compounds read high
Summary of the method: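 Readout: yeast growth inhibition, normalised to vehicle controls, in the wt1 strain exposed to test compounds.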

[7] = NCI Yeast Anticancer Drug Screen. Data for the mgt1 strain (AID 153); details: S. cerevisiae mgt1 mutant growth inhibition, active compounds read high
Summary of the method: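 Strain: mgt1 yeast, one of a set carrying defined DNA damage repair or cell cycle control alterations. Compound-treated growth compared with vehicle.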

[8] = NCI Yeast Anticancer Drug Screen. Data for the rad50 strain (AID 155);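 further: 0% = growth of vehicle-only cultures of the same strain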; details: S. cerevisiae rad50 strain growth inhibition, active compounds read high
Summary of the method: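 Compounds were tested on a yeast strain with an engineered DNA damage repair alteration; the reported value is growth inhibition normalised to vehicle treatment.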

[9] = NCI Yeast Anticancer Drug Screen. Data for the mec2-1 strain (AID 157); details: S. cerevisiae mec2-1 strain, active compounds read high
Summary of the method: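 Strain: mec2-1 (DNA repair/cell cycle alteration). Compound exposure, then growth measured; inhibition expressed relative to vehicle.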

[10] = NCI Yeast Anticancer Drug Screen. Data for the rad14 strain (AID 159);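 further: 0% = growth of vehicle-treated control cultures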; details: S. cerevisiae rad14 strain growth inhibition, active compounds read high
Summary of the method: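 Compound-treated yeast with a defined DNA-repair lesion; growth inhibition normalised to vehicle-treated cultures.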

[11] = NCI Yeast Anticancer Drug Screen. Data for the sgs1 mgt1 strain (AID 161);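 further: 0% = growth of cultures given vehicle only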; details: S. cerevisiae sgs1 mgt1 strain, active compounds read high
Summary of the method: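 Inhibition of yeast growth, normalised to vehicle-treated controls, is reported for a strain bearing genetic alterations in DNA damage repair.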

[12] = NCI Yeast Anticancer Drug Screen. Data for the CLN2oe strain (AID 163);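 further: 0% = growth of vehicle-only control cultures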; details: S. cerevisiae CLN2oe strain, active compounds read high
Summary of the method: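 Growth of a genetically modified yeast strain is measured after compound exposure and compared with cultures given vehicle alone.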

[13] = NCI Yeast Anticancer Drug Screen. Data for the cln2 rad14 strain (AID 165);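 further: 0% = growth equal to vehicle treated cultures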; details: S. cerevisiae cln2 rad14 strain, active compounds read high
Summary of the method: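 Compounds are applied to the cln2 rad14 yeast strain, and growth is then compared with that of vehicle-treated cultures to give inhibition.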

[14] = NCI Yeast Anticancer Drug Screen. Data for the bub3 strain (AID 167); details: S. cerevisiae bub3 mutant strain, active compounds read high
Summary of the method: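 Growth of a checkpoint-deficient yeast mutant is measured after compound exposure. Values represent inhibition relative to vehicle.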

[15] = NCI Yeast Anticancer Drug Screen. Data for the wt2 strain (AID 169);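 further: 0% = growth of vehicle-treated yeast cultures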; details: S. cerevisiae wt2 strain growth inhibition, active compounds read high
Summary of the method: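 This strain belongs to a panel of yeast strains with defined genetic alterations in DNA damage repair or cell cycle control. Compounds are applied, and growth inhibition is measured against vehicle-treated cultures.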

[16] = at 5.0 µM (retest, dose inferred, filed as 0.5)
[17] = at 50.0 µM (retest, dose inferred, filed as 5.0)

Measured: growth inhibition

COC(C(O)CO)C(O)C(O)C(=O)NNc1ccccc1 (stereo unspecified)
inactive: [1]; at 1.2 µM 2% | [1]; at 3.7 µM 9% | [1]; at 11.0 µM 44% | [1]; at 33.0 µM 61% | [2]; at 1.2 µM -11% | [2]; at 3.7 µM 34% | [2]; at 11.0 µM 47% | [2]; at 33.0 µM 68% | [3]; [16] 28% | [4]; at 1.2 µM 17% | [4]; at 3.7 µM 49%
active: [1]; at 100.0 µM 97% | [2]; at 100.0 µM 97% | [3]; [17] 96% | [3]; at 50.0 µM 94.5% | [4]; at 11.0 µM 79% | [4]; at 33.0 µM 78% | [4]; at 100.0 µM 97%

CCc1ccc2c(c1)N(CC(C)CN(C)C)c1ccccc1S2 (stereo unspecified)
active: [7]; at 100.0 µM 76% | [8]; at 100.0 µM 82% | [10]; at 100.0 µM 96% | [14]; at 50.0 µM 74% | [14]; at 100.0 µM 74% | [15]; at 100.0 µM 78% | [2]; at 100.0 µM 93% | [3]; at 50.0 µM 83.5% | [4]; at 100.0 µM 85%
inactive: [5]; at 1.2 µM -5% | [5]; at 3.7 µM -8% | [5]; at 11.0 µM -9% | [5]; at 33.0 µM -1% | [5]; at 100.0 µM 69% | [6]; at 1.2 µM -2% | [6]; at 3.7 µM -4% | [6]; at 11.0 µM -6% | [6]; at 33.0 µM -5% | [6]; at 100.0 µM 32% | [7]; at 1.2 µM -3% | [7]; at 3.7 µM -4% | [7]; at 11.0 µM -6% | [7]; at 33.0 µM 0% | [8]; at 1.2 µM -4% | [8]; at 3.7 µM -9% | [8]; [16] 2% | [8]; at 11.0 µM -1% | [8]; at 33.0 µM 4% | [8]; [17] 37% | [8]; at 50.0 µM 52.1% | [9]; at 1.2 µM -6% | [9]; at 3.7 µM -8% | [9]; [16] -7% | [9]; at 11.0 µM -12% | [9]; at 33.0 µM -4% | [9]; [17] -27% | [9]; at 50.0 µM -12.1% | [9]; at 100.0 µM 58% | [10]; at 1.2 µM -2% | [10]; at 3.7 µM -4% | [10]; at 11.0 µM -1% | [10]; at 33.0 µM 23% | [11]; [16] -12% | [11]; [17] 23% | [11]; at 50.0 µM 24.3% | [12]; at 1.2 µM -9% | [12]; at 3.7 µM -4% | [12]; at 11.0 µM -10% | [12]; at 33.0 µM 3% | [12]; at 100.0 µM 58% | [13]; [16] -24% | [13]; [17] 21% | [13]; at 50.0 µM 65% | [14]; at 1.2 µM -3% | [14]; at 3.7 µM 3% | [14]; [16] 2% | [14]; at 11.0 µM 18% | [14]; at 33.0 µM 48% | [14]; [17] 32% | [15]; at 1.2 µM -4% | [15]; at 3.7 µM -4% | [15]; at 11.0 µM -6% | [15]; at 33.0 µM 3% | [1]; at 1.2 µM -2% | [1]; at 3.7 µM -3% | [1]; at 11.0 µM -5% | [1]; at 33.0 µM -23% | [1]; at 100.0 µM 62% | [2]; at 1.2 µM -4% | [2]; at 3.7 µM -5% | [2]; at 11.0 µM -4% | [2]; at 33.0 µM 16% | [3]; [16] -9% | [3]; [17] 63% | [4]; at 1.2 µM -12% | [4]; at 3.7 µM -10% | [4]; at 11.0 µM -8% | [4]; at 33.0 µM 2%
